USP10 inh: inhibitors of human USP10 deubiquitinase; 1.1% of 47,000 active; inhibition, % at 20 µM; purified USP10, Ub-rhodamine fluorescence, 60 min; Ubiquitin carboxyl-terminal hydrolase 10 (Homo sapiens), Q14694
USP8 block: inhibitors of human USP8 deubiquitinase | purified USP8, Ub-rhodamine cleavage fluorescence, 30 min | inhibition, % at 20 µM | 4.2% of 47,000 active | AID 1645853, 2021
Target sequence (P40818 whole entry, looked up): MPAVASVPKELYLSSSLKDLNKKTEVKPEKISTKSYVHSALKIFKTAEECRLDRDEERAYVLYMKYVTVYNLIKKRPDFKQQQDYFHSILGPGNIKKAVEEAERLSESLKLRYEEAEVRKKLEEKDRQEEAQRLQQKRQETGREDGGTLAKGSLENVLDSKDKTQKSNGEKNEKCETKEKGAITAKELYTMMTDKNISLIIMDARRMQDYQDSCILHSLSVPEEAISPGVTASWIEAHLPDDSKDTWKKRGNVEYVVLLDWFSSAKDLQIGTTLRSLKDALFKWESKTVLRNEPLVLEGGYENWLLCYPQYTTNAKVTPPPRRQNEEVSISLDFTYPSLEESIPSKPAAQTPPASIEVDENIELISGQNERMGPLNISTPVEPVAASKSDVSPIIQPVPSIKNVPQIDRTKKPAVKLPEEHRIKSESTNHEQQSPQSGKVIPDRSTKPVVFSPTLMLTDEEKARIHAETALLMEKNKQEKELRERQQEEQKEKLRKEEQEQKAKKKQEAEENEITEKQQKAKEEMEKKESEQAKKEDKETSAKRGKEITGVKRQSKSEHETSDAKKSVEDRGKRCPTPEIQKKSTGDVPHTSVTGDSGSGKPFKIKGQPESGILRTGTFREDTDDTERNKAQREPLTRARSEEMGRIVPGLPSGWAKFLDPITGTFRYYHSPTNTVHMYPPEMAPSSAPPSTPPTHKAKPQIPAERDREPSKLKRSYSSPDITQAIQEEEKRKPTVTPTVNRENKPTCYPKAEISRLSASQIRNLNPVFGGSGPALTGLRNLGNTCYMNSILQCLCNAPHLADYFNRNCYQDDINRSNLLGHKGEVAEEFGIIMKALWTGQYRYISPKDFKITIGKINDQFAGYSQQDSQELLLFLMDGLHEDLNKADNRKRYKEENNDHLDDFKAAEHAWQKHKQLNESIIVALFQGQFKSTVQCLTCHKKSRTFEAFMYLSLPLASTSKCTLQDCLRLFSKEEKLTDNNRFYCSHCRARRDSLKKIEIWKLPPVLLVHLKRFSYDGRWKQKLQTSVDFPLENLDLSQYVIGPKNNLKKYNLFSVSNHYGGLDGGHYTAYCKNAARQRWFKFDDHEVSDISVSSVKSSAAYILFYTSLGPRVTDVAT
USP30 block: inhibitors of human USP30 deubiquitinase; inhibition, % at 25 µM; 5.3% of 47,000 active; purified USP30, Ub-rhodamine cleavage fluorescence; Ubiquitin carboxyl-terminal hydrolase 30 (Homo sapiens), Q70CQ3
USP17 inh: inhibitors of human USP17 deubiquitinase; Ubiquitin carboxyl-terminal hydrolase 17-like protein 5 (Homo sapiens), A8MUK1; purified USP17, Ub-rhodamine cleavage fluorescence, 3 h; inhibition, % at 50 µM; 6.5% of 47,000 active; AID 1645855, 2021
USP28 inh: inhibitors of human USP28 deubiquitinase; purified USP28, Ub-rhodamine cleavage fluorescence, 30 min; 3% of 47,000 active; inhibition, % at 25 µM; Ubiquitin carboxyl-terminal hydrolase 28 (Homo sapiens), Q96RU2
Large screens that a line does not name were inactive. Most compounds without a hit are left out; they make up all but 14% or so of the library. Rule as the data show it: active = inhibition above about 30%; inactive = the rest.

Cc1ccc(CNC(=O)Cn2cc(S(=O)(=O)Cc3ccccc3)c3ccccc32)cc1	USP8 block 38
O=C1COc2ccc(S(=O)(=O)N3CCCC(C(=O)NCCc4ccccc4)C3)cc2N1 (centres undefined)	none
COc1ccc2nc(-c3ccc(OC)c(NC(=O)COc4ccccc4)c3)cn2n1	none
Fc1ccccc1CSc1nnc(-c2ccccn2)n1Cc1ccco1	USP28 inh 32
Cc1sc2nc(-c3cccnc3)nc(NCCCN3CCOCC3)c2c1C	USP17 inh 33
CCCCc1nc2sc3c(NCc4ccccn4)ncnc3c2c2c1CCC2	USP28 inh 43.1
c1ccc(CNc2ccc(-c3ccccc3)nn2)cc1	USP8 block 56.8, USP30 block 45.1, USP28 inh 37.0
Cc1nc(-c2nccn2C)cc(C2CCN(c3ccncn3)CC2)n1	none
O=C(Nc1ccc2c(c1)CCN2S(=O)(=O)c1ccccc1)Nc1ccc(F)cc1F	USP28 inh 43
CN1C(=O)COc2cc(-c3noc(C(=O)NCC4CCCO4)n3)ccc21 (centres undefined)	none
Cn1c(C(=O)NCCc2ccc(S(N)(=O)=O)cc2)cc2sc(Cl)cc21	USP28 inh 41
Cc1noc(-c2ccc(N3CCCC(C(=O)N4CCc5ccccc54)C3)nc2)n1 (centres undefined)	none
O=C(NC1CCCC1)C(c1ccc(Cl)cc1)N(Cc1ccccc1F)C(=O)c1ccco1 (centres undefined)	USP30 block 37
CCc1ccc(NC(=O)COc2cccc(-n3cnnn3)c2)cc1	USP30 block 63
Cc1nc(-c2ccc(C)c(S(=O)(=O)NCc3ccc(F)cc3)c2)cs1	none
CCCCCCCCCC(CCCCCCCCCC(=O)O)O[C@H]1O[C@@H](COC(C)=O)[C@H](O)[C@@H](OC(=O)CC(=O)O)[C@H]1O (some centres undefined)	USP10 inh 40.6, USP30 block 47.0, USP17 inh 33.0, USP28 inh 35.1
COc1cc(OC)cc(C(=O)N2CCc3c(c(-c4nnc(SC)n4C)nn3C)C2)c1	none
CN1CCN(C(=O)c2ccc(-c3ccc(NCc4ccccc4)nn3)cc2)CC1	none
O=C(CSc1nnc(-c2ccccn2)n1-c1ccccc1)Nc1cccc2ccccc12	none
CC(=O)c1cnc(-c2ccccn2)s1	USP8 block 43.5
CC1CCN(c2ccc3nnc(CCC(=O)NCc4ccco4)n3n2)CC1	none
O=C(COc1ccc(C(=O)Nc2ccc(F)cc2)cc1)Nc1ccc(Cl)cc1	none (no result: USP17 inh)
CC(C)C12CN3CC(C(C)C)(CN(C1)C3[C@@H](O)[C@H](O)[C@H](O)CO)C2=O (some centres undefined)	none
O=C(COc1ccc(Cl)cc1)N1CCc2cc3ccccc3nc21	USP17 inh 65
O=C(Nc1ccc2c(c1)OCO2)C1[C@@H]2C(=O)N(c3ccccc3)C(=O)[C@@H]2[C@H]2c3ccccc3C=CN12 (some centres undefined)	USP8 block 49.2
Cc1nn(C)cc1NC(=O)Nc1ccc(F)cc1	USP30 block 30.5
CC(C)c1cc(N2CCCCC2)n2nc(-c3cccnc3)nc2n1	none (no result: USP30 block, USP28 inh)
NC(=O)c1cccc(NS(=O)(=O)c2ccccc2)c1	none
O=C1CC(c2ccccc2)n2nc(NC(=O)c3ccccc3F)nc2N1 (centres undefined)	USP8 block 44.1
CSc1ncccc1C(=O)OCc1ccccc1	USP28 inh 49
COc1ccc(-c2nc(CNC(=O)c3ccccc3F)cs2)cc1	none
COc1ccc(NC(=O)C2[C@@H]3C(=O)N(C4CCCCC4)C(=O)[C@@H]3[C@H]3c4ccccc4C=CN23)cc1 (some centres undefined)	USP8 block 77.7, USP17 inh 60.5
COc1ccc(C(=O)Nc2cccc(C(=O)OCC(=O)c3ccc(Br)cc3)c2)cc1OC	USP17 inh 34
Cc1cc2c3c([nH]c2cc1S(=O)(=O)NCCc1ccccc1)CC(C)(C)CC3=O	none
Cc1nc2ccc(C(=O)N3CCCC3c3nc(C)c4c(n3)N(CC(C)C)C(=O)C4)cc2s1 (centres undefined)	USP8 block 89, USP17 inh 42
Cc1ccc(C)c(NC(=O)CSc2nnc(-c3ccccn3)n2Cc2ccco2)c1	USP30 block 62, USP17 inh 39
CCc1cc(=O)[nH]c(SCc2cc(C(F)(F)F)cc(C(F)(F)F)c2)n1	none
CC(=O)Nc1nc2n(n1)C(c1ccccc1)CC(=O)N2 (centres undefined)	none
Cc1cccc(NC(=O)Nc2ccc(C)n(CC(=O)Nc3ccc(C)c(C)c3)c2=O)c1	USP10 inh 42, USP8 block 74
CCCn1c(=O)[nH]c2nc(N3CCCCC3)sc2c1=O	USP17 inh 33
COc1ccc(-n2nnc3c(SCc4ccccc4)ncnc32)cc1	none
O=C(Nc1cccc(-c2noc(C3CC3)n2)c1)c1n[nH]c2c1CCCC2	none
Cn1nccc1-c1cccc(-c2noc(-c3cccc(NC(=O)c4ccco4)c3)n2)c1	none (no result: USP30 block, USP28 inh)
Cc1cccc(C(=O)Nc2ccc3c(N4CCOCC4)ncnc3c2)c1	none
Cc1cccc(CNS(=O)(=O)c2ccc3onc(C(=O)N4CCCC4)c3c2)c1	none
CC(=O)Nc1cccc(NC(=O)c2sc3nc(-c4ccccc4)cn3c2C)c1	USP17 inh 47 (no result: USP30 block, USP28 inh)
Cc1cc(NCCc2ccc(Cl)cc2)n2nc(C)nc2n1	none
Fc1ccc(-c2nc(C3CC3)ncc2-c2nnnn2-c2ccccc2)cc1F	USP30 block 30
Cn1cc(CN2C[C@H]3C[C@H]4[C@](C2)(CN(Cc2cccc(Cl)c2)S4(=O)=O)O3)cn1	none
COc1ccc(OC)c2sc(N(Cc3ccncc3)C(=O)c3ccco3)nc12	USP30 block 43.4
CCn1c(=O)c(CCC(=O)NCc2ccc(OC)cc2)c(C)c2c(C)nn(-c3ccccc3C)c21	USP30 block 77, USP17 inh 70, USP28 inh 56
CCc1nnc(-c2ccc3ccn(CC(=O)N4CCN(c5ccccn5)CC4)c3c2)o1	USP10 inh 33.0, USP8 block 91.9, USP30 block 38.6, USP17 inh 75.9, USP28 inh 30.9
CCc1ccc(NC(=O)CN2CCN(c3nc4ccccc4s3)CC2)cc1	none
COc1ccc([C@H]2C[C@@H](O)[C@@H](O)[C@@H]2NC(=O)c2cccc(OC)c2)cc1	none
Cc1cc(C2CCCN2C(=O)c2cc(-c3ccccc3)no2)on1 (centres undefined)	none (no result: USP30 block, USP28 inh)
